According to PubChem BioAssay AID652234 (Broad Institute, 2013):
The source made the active and inactive calls. How the calls were made is not given here.

Target: Ubiquitin carboxyl-terminal hydrolase 9X (Homo sapiens) (UniProt Q93008)
Experiment: USP9X direct binding, late-stage follow-up, orthogonal assay, biophysical, surface plasmon resonance (AID 652234)
Details: Recombinant USP9X, SPR Biacore T200, RU; at 100 µM (top of the series)

Ubiquitin carboxyl-terminal hydrolase 9X (Homo sapiens), sequence (Q93008 whole entry, looked up): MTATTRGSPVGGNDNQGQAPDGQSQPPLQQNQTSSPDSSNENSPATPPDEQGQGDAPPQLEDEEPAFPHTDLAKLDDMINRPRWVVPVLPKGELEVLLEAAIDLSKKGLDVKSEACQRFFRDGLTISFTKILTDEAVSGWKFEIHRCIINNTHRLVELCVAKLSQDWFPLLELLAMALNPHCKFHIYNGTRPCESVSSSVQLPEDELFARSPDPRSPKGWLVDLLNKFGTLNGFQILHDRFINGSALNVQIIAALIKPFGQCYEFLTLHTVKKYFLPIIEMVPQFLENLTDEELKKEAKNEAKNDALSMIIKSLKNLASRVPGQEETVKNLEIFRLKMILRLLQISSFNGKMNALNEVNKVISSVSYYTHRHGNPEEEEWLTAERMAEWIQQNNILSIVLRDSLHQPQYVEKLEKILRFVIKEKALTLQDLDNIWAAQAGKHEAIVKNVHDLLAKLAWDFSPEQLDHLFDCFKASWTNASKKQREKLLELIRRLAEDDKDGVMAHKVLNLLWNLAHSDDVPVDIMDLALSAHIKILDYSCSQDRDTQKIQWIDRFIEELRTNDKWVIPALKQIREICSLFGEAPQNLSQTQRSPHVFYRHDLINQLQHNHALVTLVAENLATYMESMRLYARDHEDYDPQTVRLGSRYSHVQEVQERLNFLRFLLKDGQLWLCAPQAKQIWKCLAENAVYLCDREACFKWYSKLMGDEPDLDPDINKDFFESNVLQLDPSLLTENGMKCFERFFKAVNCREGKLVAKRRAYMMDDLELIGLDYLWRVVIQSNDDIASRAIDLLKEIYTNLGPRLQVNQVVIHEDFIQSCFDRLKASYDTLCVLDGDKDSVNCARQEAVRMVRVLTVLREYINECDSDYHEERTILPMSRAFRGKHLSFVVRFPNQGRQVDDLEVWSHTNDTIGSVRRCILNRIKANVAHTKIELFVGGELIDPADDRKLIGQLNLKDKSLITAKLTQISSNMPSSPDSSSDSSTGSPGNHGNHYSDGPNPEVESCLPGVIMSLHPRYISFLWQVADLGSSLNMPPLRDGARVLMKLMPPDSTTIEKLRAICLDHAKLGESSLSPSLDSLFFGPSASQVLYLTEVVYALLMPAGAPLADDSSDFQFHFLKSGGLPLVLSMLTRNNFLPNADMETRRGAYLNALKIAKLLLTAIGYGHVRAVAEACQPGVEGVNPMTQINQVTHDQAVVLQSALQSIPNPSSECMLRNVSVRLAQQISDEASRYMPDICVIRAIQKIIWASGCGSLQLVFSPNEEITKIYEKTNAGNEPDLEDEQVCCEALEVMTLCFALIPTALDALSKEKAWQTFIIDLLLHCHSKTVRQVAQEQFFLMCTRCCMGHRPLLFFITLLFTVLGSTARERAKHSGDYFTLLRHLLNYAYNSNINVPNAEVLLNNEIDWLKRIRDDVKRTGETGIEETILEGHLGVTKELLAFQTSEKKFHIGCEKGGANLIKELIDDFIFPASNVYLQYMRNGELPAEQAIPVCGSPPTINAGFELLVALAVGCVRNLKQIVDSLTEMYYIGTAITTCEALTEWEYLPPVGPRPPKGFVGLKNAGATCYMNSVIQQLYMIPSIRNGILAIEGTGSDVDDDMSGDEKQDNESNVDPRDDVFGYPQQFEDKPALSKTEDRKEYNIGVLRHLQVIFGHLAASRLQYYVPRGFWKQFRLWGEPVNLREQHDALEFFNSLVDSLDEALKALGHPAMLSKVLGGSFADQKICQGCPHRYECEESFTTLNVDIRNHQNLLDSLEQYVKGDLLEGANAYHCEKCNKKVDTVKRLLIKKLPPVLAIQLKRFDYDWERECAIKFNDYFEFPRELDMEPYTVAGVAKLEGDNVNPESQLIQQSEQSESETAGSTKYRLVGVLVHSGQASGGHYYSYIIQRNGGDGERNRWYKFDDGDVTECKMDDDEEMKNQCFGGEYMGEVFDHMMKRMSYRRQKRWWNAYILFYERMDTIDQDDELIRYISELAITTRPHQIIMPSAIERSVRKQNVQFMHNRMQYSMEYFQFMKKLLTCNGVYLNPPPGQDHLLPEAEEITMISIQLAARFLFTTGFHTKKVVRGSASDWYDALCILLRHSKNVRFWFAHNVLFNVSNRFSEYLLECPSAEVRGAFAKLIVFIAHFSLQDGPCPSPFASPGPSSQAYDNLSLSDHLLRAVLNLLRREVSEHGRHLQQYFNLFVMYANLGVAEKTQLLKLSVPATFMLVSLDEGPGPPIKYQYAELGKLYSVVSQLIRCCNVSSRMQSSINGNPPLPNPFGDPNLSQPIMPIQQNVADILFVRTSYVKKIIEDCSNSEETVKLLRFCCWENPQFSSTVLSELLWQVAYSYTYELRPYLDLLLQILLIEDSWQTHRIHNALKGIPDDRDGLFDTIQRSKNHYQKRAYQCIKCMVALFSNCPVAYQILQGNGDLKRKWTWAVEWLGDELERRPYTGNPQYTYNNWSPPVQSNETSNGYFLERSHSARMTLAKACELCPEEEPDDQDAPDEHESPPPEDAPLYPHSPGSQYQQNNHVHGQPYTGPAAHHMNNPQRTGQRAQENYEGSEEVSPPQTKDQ

C[C@@H]1CN([C@@H](C)CO)C(=O)c2cccc(NC(=O)Nc3cccc4ccccc34)c2O[C@H]1CN(C)S(=O)(=O)c1ccc2c(c1)OCCO2
binding signal (RU), higher = more binding: 11.2 (active)
